Giardia kill – kills Giardia lamblia | Giardia lamblia trophozoite viability | activity change, % at 7.66 µM, hits read low | actives 0.15% (n = 340,000) | AID 540267; in the data active = activity change below about -80%; inconclusive = between about -30% and that limit;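 also: parasites exposed to compound for two days anaerobically before the ATP read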
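Killing of trophozoites was scored by loss of ATP luminescence after a 48 hrs anaerobic exposure to compounds at 37 deg C, using 100 cells per well.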
DT40 TDP1 no CPT – qHTS for Inhibitors of human tyrosyl-DNA phosphodiesterase 1 (TDP1): qHTS in cells in absence of CPT; DT40 Tdp1-/- hTDP1 cells, no CPT, ATP luminescence, 48 h; Potency, µM (top dose mostly 46.2 µM), usual class: inhibitors; actives 15% (n = 420,000); also: nearly all actives have a fitted effect of over 55% in size
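No-CPT arm: Tdp1-/-;hTDP1 DT40 cells (400/well) plus compounds, incubated ≥48 hr at 37 °C. Readout CellTiter-Glo luminescence.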
DT40 TDP1 CPT – DT40-hTDP1 cell growth loss with CPT; chicken DT40 Tdp1-/-;hTDP1 cells + 20 nM CPT, ATP luminescence, 48 h; Potency, µM (series often up to 46.2 µM), most hits filed as inhibitors; actives 12% (n = 420,000); also: nearly all actives have a fitted effect of over 55% in size
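Chicken DT40 Tdp1-/- cells complemented with human TDP1, 400 cells/well, exposed to compounds plus 20 nM camptothecin for at least 48 h at 37 C; viability read as ATP content by CellTiter-Glo luminescence.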
TDP1 inh – inhibitors of human tyrosyl-DNA phosphodiesterase TDP1; Q9NUW8; recombinant TDP1, AlphaScreen DNA substrate cleavage; Potency, µM (doses to about 130 µM), usual class: inhibitors; actives 0.28% (n = 350,000); AID 485290; also: nearly all actives have a fitted effect of over 40% in size
Target sequence (Q9NUW8 whole entry, looked up): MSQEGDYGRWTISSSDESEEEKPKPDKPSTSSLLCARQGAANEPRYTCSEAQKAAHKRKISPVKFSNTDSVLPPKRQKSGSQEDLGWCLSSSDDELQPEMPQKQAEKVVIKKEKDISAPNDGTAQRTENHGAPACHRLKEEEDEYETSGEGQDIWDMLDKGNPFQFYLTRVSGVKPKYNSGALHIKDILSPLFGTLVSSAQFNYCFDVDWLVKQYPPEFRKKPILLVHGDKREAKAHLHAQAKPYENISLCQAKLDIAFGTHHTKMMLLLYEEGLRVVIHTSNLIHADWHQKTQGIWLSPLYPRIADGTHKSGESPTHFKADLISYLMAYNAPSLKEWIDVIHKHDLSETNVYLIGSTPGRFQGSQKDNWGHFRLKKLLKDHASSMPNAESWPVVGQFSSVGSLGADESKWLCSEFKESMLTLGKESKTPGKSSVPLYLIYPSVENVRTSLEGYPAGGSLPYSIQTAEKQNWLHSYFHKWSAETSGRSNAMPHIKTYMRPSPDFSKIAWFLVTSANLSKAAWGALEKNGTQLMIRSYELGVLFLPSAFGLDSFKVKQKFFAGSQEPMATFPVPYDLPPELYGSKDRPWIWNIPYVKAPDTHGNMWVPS
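Steps: enzyme plus compound, 15 min RT; add biotin/phosphotyrosine-FITC oligonucleotide (15 nM final), react 5 min; add donor/acceptor beads (10 ug/ml final), 10 min; read AlphaScreen. Tdp1 at 1 nM final.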
ELG1 DNA repair – blocks ELG1-dependent DNA repair in HEK293T cells; HEK293T ELG1-luciferase reporter, luminescence, 16 h; DNA damage induced by 5-fluorouridine; Potency, µM (series often up to 46.1 µM), hits mostly inhibitors; actives 2.3% (n = 330,000); also: nearly all actives have a fitted effect of over 55% in size
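In this reporter screen, reduction of luminescence relative to DMSO vehicle indicated activity. Compounds and 5-fluorouridine were added together to 2,000 cells per well, incubated for 16 hr at 37 °C, then developed with ONE-Glo.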
IL1B secr inh – inhibitors of inflammasome signaling (IL-1 beta secretion) | THP-1 LPS/ATP IL-1B secretion, AlphaLISA, 16 h; stronger effect = lower value | activity change, % at 57.5 µM | actives 4.7% (n = 360,000) | AID 743279; in the data active = activity change below about -50%; inconclusive = mostly about -30% to -49%
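Secreted IL-1B measured by AlphaLISA bead assay after 16 h compound exposure of THP-1 cells; compounds (final up to 57.5 uM) added 1 h before LPS (250 ng/mL) and ATP (1.25 mM) stimulation; lower signal means less secretion.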
Large screens that a line does not name were inactive. This is a sample that favours compounds with a hit; in the whole collection about 19% have one here. Unless noted, calls follow the shape of the dose curve; as a rule, active = well fitted curve in the direction sought with a large enough effect; inconclusive = small, poorly fitted or top-dose-only effect, or another doubt; inactive = no such curve, though single readings can be large; an effect the other way counts as inactive or inconclusive.

Cc1ccc(C(=O)Cn2c(N3CCOCC3)nc3c2c(=O)n(C)c(=O)n3C)cc1	none
CN(C(=O)c1ccc(NC(=O)C2CCCN(C(=O)OC(C)(C)C)C2)cc1)C1CCCC1 (stereo unspecified)	DT40 TDP1 no CPT inconclusive, DT40 TDP1 CPT inconclusive, ELG1 DNA repair inconclusive
COc1ccc(N2CCN(CC(=O)Nc3c(C)cccc3C)CC2)cc1	DT40 TDP1 no CPT inconclusive, DT40 TDP1 CPT inconclusive (no result: Giardia kill, TDP1 inh, ELG1 DNA repair)
O=C(c1ccc(CS(=O)Cc2ccc(Cl)cc2)o1)N1CCN(c2cccc(Cl)c2)CC1 (stereo unspecified)	DT40 TDP1 CPT inconclusive, ELG1 DNA repair inconclusive, IL1B secr inh -83.4
Cc1ccc(C)c(NC(=S)NCCSc2ccc(Cl)cc2)c1	DT40 TDP1 no CPT 16µM, DT40 TDP1 CPT 21µM, IL1B secr inh inconclusive
CCN(CC)S(=O)(=O)c1ccc(OC)c(NC(=O)C2CC(=O)N(c3ccc(C)cc3)C2)c1 (stereo unspecified)	none
CCN(CC(=O)Nc1ccc(NC(C)=O)cc1)C(=O)c1cccc(N2C(=O)c3ccccc3C2=O)c1	none (no result: TDP1 inh, ELG1 DNA repair)
CNC(=O)c1c(NC(=O)C2=COCCO2)sc2c1CCCC2	DT40 TDP1 no CPT inconclusive
O=C(Cc1ccccc1F)NCC(c1ccco1)N1CCCCC1 (stereo unspecified)	none
COC(=O)[C@@]1(Cc2ccc(F)cc2)[C@H]2c3cc(C(=O)N4CCCC4)n(CC4CC4)c3C[C@H]2CN1C(=O)c1ccccc1	DT40 TDP1 no CPT inconclusive, DT40 TDP1 CPT inconclusive (no result: Giardia kill, ELG1 DNA repair)
CC(Oc1ccc(Cl)cc1Cl)c1ccnc(N)n1 (stereo unspecified)	IL1B secr inh -56
COc1ccc2c(C(=O)CCl)c[nH]c2c1	DT40 TDP1 no CPT 3.3µM, DT40 TDP1 CPT 2.6µM, ELG1 DNA repair inconclusive (no result: TDP1 inh)
O=C(NCC(c1ccc2c(c1)OCO2)N1CCN(c2ccc(F)cc2)CC1)c1cccc([N+](=O)[O-])c1 (stereo unspecified)	DT40 TDP1 no CPT 6.5µM, DT40 TDP1 CPT 6.5µM (no result: Giardia kill, ELG1 DNA repair, IL1B secr inh)
O=C(N/N=C/c1ccccn1)c1sc2ccccc2c1Cl	DT40 TDP1 no CPT 13µM, DT40 TDP1 CPT 16.4µM, ELG1 DNA repair inconclusive
CCOC(=O)c1ccccc1NC(=O)CCOc1ccccc1	none (no result: Giardia kill, ELG1 DNA repair, IL1B secr inh)
Cc1ccc(C(=O)Nc2nc(-c3nnn(-c4cccc(C(F)(F)F)c4)c3C)ns2)cc1	DT40 TDP1 no CPT 4.11µM, DT40 TDP1 CPT 3.26µM (no result: Giardia kill, ELG1 DNA repair, IL1B secr inh)
Cc1cc(C)c(CN2CCC(N3CCC(C(=O)NCC4CCCO4)CC3)CC2)cc1C (stereo unspecified)	DT40 TDP1 no CPT inconclusive, DT40 TDP1 CPT inconclusive
CCC(=O)c1ccc(N2CCN(C(=O)COc3ccc(F)cc3)CC2)c(F)c1	DT40 TDP1 no CPT 23µM, DT40 TDP1 CPT 21µM, ELG1 DNA repair inconclusive
CSc1cccc(NC(=O)c2cc(S(=O)(=O)N3CCc4ccccc43)cn2C)c1	DT40 TDP1 no CPT 25.9µM, DT40 TDP1 CPT 14.6µM, ELG1 DNA repair inconclusive (no result: TDP1 inh)
CS(=O)(=O)N(Cc1ccc(C(=O)N2CCc3ccccc3C2)cc1)c1ccccc1	DT40 TDP1 no CPT inconclusive, DT40 TDP1 CPT inconclusive
O=C(CC12CC3CC(CC(C3)C1)C2)Nc1ccccc1N1CCOCC1	DT40 TDP1 no CPT 10µM, DT40 TDP1 CPT inconclusive
CCOC(=O)c1c(-c2cccs2)csc1NC(=O)c1ccco1	none
COC(=O)NC(/C(C(=O)OC)=C(\C)NCc1ccccc1)c1ccc2ccccc2c1 (stereo unspecified)	none (no result: Giardia kill, DT40 TDP1 no CPT, DT40 TDP1 CPT, ELG1 DNA repair, IL1B secr inh)
O=C(/C=C1\OCc2ccccc21)OCc1ccccc1	DT40 TDP1 no CPT inconclusive, DT40 TDP1 CPT inconclusive (no result: Giardia kill, TDP1 inh, ELG1 DNA repair)
CCC(=O)Oc1ccc(C2N(C(=O)CC)CCN2S(=O)(=O)c2ccc(C)cc2)cc1OC (stereo unspecified)	none
CCN(Cc1nc2cc(Cl)ccc2c(=O)[nH]1)C(=O)COc1ccccc1Cc1ccccc1	DT40 TDP1 no CPT inconclusive, DT40 TDP1 CPT inconclusive
COCCCNC(=S)N/N=C/c1ccc(OC)c(Br)c1	DT40 TDP1 no CPT inconclusive, DT40 TDP1 CPT inconclusive (no result: TDP1 inh)
